In the library only some 3.9% were active in any assay of this set; here they are far more common.
BoNT F protease: BoNT F light chain protease inhibition. AID 588497. hit rate 0.22% among 360,000. inhibition, % at 10 µM. Multiplex microsphere protease cleavage assay, flow cytometry; in the data active = inhibition above about 35%, passing the limit was not always enough; inconclusive = no clear call, values can overlap the other calls; note: plate controls were buffer without enzyme for full effect and enzyme alone for no effect
Autofluor counter: flagged as autofluorescent in microsphere protease counterscreen. compound autofluorescence counterscreen, microsphere flow cytometry; stronger effect = higher value. fluorescence intensity (test concentration not listed). hit rate 3.1% among 360,000. AID 624483; in the data active = fluorescence intensity above about 16000; inconclusive = no clear call, values can overlap the other calls
CCHF vOTU inh-1: CCHFV vOTU protease inhibition; inhibition, % at 11.5 µM; hit rate 0.55% among 370,000; Pep-AMC fluorescence; in the data active = inhibition above about 30%; note: 0% = vehicle wells with enzyme and 100% = no enzyme wells
SARS 3CLpro inh: SARS-CoV 3CLpro protease inhibition | P0C6X7 | hit rate 0.14% among 290,000 | AID 1706 | recombinant SARS-CoV 3CLpro, quenched FRET peptide cleavage | inhibition, % at 6 µM; in the data active = inhibition above about 12%
BoNT-A LC inh2: inhibitors of Botulinum neurotoxin A light chain protease; inhibition, % at 10 µM; multiplex microsphere protease substrate cleavage, flow cytometry; hit rate 0.17% among 360,000; note: plate controls were buffer without enzyme for full effect and enzyme alone for no effect
Anthrax LF inh2: blocks Bacillus anthracis lethal factor protease | hit rate 0.12% among 360,000 | P15917 | inhibition, % at 10 µM | multiplex microsphere protease cleavage assay, LF; note: plate controls were buffer without enzyme for full effect and enzyme alone for no effect
CCHF vOTU inh-2: CCHFV vOTU protease inhibition, confirmation; shares compounds with CCHF vOTU inh-1; Recombinant CCHFV vOTU, Pep-AMC fluorescence; inhibition, % at 11.5 µM; hit rate 17% among 1,900; AID 686976; in the data active = inhibition above about 30%
* marks the source's active call; other numbers are inactive results; ? = inconclusive; . = no result given. Cut-off read from the data, not from the text of the source, unless noted: active = inhibition above about 30%; inconclusive = no clear call, values can overlap the other calls; inactive = below that.

SMILES | BoNT F protease | Autofluor counter | CCHF vOTU inh-1 | SARS 3CLpro inh | BoNT-A LC inh2 | Anthrax LF inh2 | CCHF vOTU inh-2
c1ccc2c(c1)OCc1nccn1-2 | . | . | 1.1 | . | . | . | .
Cc1noc(C)c1COc1ccc(CC(=O)NCCc2ccccc2)cc1 | 8.4 | 8573 | 3.1 | 1.0 | 0.4 | -5.3 | .
O=C(O)c1cccc(NC2=C(N3CCOCC3)C(=O)c3ccccc3C2=O)c1 | -4.7 | 3552 | 78.7* | 0.0 | -0.6 | 3.1 | 93.3*
CNC(=S)NNC(=O)c1cccn(Cc2ccc(Cl)cc2Cl)c1=O | . | . | 6.3 | 0.6 | . | . | .
CCCCCCC(=O)NC1CCCCN(Cc2ccccc2C)C1=O (centres undefined) | . | . | 12.6 | . | . | . | .
Cc1nnc(N/N=C/c2c(Cl)cccc2Cl)n1N | -6.9 | 6695 | 74.5* | 8.1 | -2.4 | -1.5 | -7.9
COc1ccc(OC)c(S(=O)(=O)Nc2ccc(O)c3ccccc23)c1 | -14.3 | 2450 | 65.6* | 0.4 | -0.2 | -9.0 | -13.3
O=C(OCC(=O)N1CCc2ccccc21)c1ccc([N+](=O)[O-])o1 | 2.5 | 3687 | 40.3* | . | 1.2 | 2.3 | -5.7
COC(=O)c1c(-c2ccccc2)csc1NC(=O)c1ccco1 | -8.5 | 9000 | -2.0 | -3.5 | -0.2 | -3.1 | .
O=C(NC1CCCCC1)C(c1ccccc1)N(Cc1cccnc1)C(=O)c1csnn1 (centres undefined) | 1.0 | 5647 | 6.5 | -4.5 | -0.2 | 0.6 | .
CC(C)C[C@@H](COCc1cccc(C(F)(F)F)c1)N1CCN(C(=O)c2ccc(C(F)(F)F)cc2)CCC1=O | -0.6 | 5237 | 38.5* | . | -0.1 | 1.3 | 16.2
CCN(CC)C(=O)CC[C@@H]1CC[C@]2(CCCN(Cc3ccncc3)C2)O1 | . | . | -10.2 | . | . | . | .
COC(=O)C1=C(C)N(Cc2ccc(C(F)(F)F)cc2)C(=NCc2ccc(OC)cc2)NC1c1ccccc1C(F)(F)F (centres undefined) | . | . | 34.9* | . | . | . | -6.1
CCc1nnc(N/N=C/c2c(F)cccc2Cl)n1N | ? | 4082 | 87.5* | 1.3 | 2.0 | -8.4 | -12.2
Cc1ccc2c(c1)-c1c(cnn1CC(=O)NCCc1ccc(O)cc1)CO2 | . | . | 2.4 | . | . | . | .
COc1cc(Br)c(C(=O)c2nccc3cc(OC)c(OC)cc23)cc1OC | ? | 4051 | 111.0* | 8.0 | -3.7 | 8.8 | 90.0*
Cc1nnc(N/N=C/c2ccccc2O)n1N | 0.0 | 4450 | 97.0* | 2.0 | -0.9 | -9.1 | -4.0
C=CCn1nnnc1-c1cc(Cl)cc(Cl)c1 | -2.9 | 4478 | 4.7 | -1.7 | -1.0 | -1.7 | .
O=C(c1ccc(C(F)(F)F)cc1)N1CCC(=O)N([C@H](COCc2ccc(C(F)(F)F)cc2)Cc2ccccc2)CC1 | 8.0 | 5864 | 33.7* | . | 0.3 | 8.7 | 6.7
O=C(O)CN1C(=O)/C(=C\c2cccc(OCc3ccc(F)cc3)c2)SC1=S | 24.6 | 3274 | 35.6* | 10.7 | -2.8 | -8.9 | 27.6
CC(=O)c1ccc(N2CCN(C(=O)C3CCCN(S(=O)(=O)c4cnc[nH]4)C3)CC2)cc1 (centres undefined) | -5.8 | ? | 34.3* | -6.4 | -1.1 | -3.0 | -10.5
COc1ccc(-n2c(=O)c(CCC(=O)N3CCN(c4cccc(OC)c4)CC3)nc3ccccc32)cc1 | 8.1 | 3835 | -0.1 | . | 0.3 | -3.9 | .
COc1cc(/C=C2/C(=O)NN(c3ccc(Cl)c(Cl)c3)C2=O)cc([N+](=O)[O-])c1O | -3.5 | 3936 | 37.8* | 3.4 | -2.6 | -11.6 | -10.2
COc1cc(Cc2nccc3cc(OC)c(OC)cc23)c(NC(C)=O)cc1OC | -3.4 | 4196 | -8.0 | 4.1 | 0.0 | 1.9 | .
CCOC(=O)c1nnn(-c2nonc2N)c1CN1CCCC1 | 9.0 | 3989 | -3.4 | 0.8 | -2.7 | 8.7 | .
SMILES | BoNT F protease | Autofluor counter | CCHF vOTU inh-1 | SARS 3CLpro inh | BoNT-A LC inh2 | Anthrax LF inh2 | CCHF vOTU inh-2
COc1cccc(CCNS(=O)(=O)c2c(C)n[nH]c2C)c1 | . | . | -8.9 | . | . | . | .
Cc1cc(C(=O)O)c(C)o1 | . | . | 5.9 | . | . | . | .
O=C(Cn1nnc(-c2ccccc2F)n1)Nc1ccc(F)cc1F | . | . | -2.7 | . | . | . | .
COc1cc(C=c2c3ccccc3n3c2cc(-c2ccccc2)[n+]3C)cc(OC)c1OC | -48.0 | 2785 | 84.9* | . | 3.6 | -22.7 | 69.0*
NNC(=O)CN1C(=O)C2(OCCO2)c2ccccc21 | -7.1 | 4029 | -1.6 | . | -0.4 | -1.9 | .
COc1ccc(NC(=O)CSc2ncnc3scc(-c4ccc(C)cc4)c23)cc1OC | . | . | 2.3 | . | . | . | .
Cc1cc2c(C(C)C)c(O)c(O)c(C=O)c2c(O)c1-c1c(C)cc2c(C(C)C)c(O)c(O)c(C=O)c2c1O | 3.6 | 5135 | 63.3* | 4.9 | 0.4 | 3.7 | 31.0*
Cc1ccc(NC(=O)c2ccc(C)cc2)cc1 | -8.7 | 4318 | 15.8 | . | -0.4 | -3.5 | .
Cc1ccc(NC(=S)N(Cc2ccc(Br)cc2)Cc2ccc(C(=O)O)cc2)cc1C | -2.7 | 4811 | 31.1* | 2.5 | -0.6 | 1.6 | 6.3
CC1(C)CC(C(CCN(Cc2ccccc2)C(=O)c2ccco2)c2ccc(F)cc2)CCO1 (centres undefined) | -3.9 | 2530 | 32.9* | 2.0 | -0.5 | -1.3 | -2.2
CCC1Oc2ccc(C)cc2N(CC(=O)NCC2COc3ccccc3O2)C1=O (centres undefined) | -0.7 | 5972 | 5.0 | 1.1 | 0.2 | -4.2 | .
CNCCCOc1ccc(C)cc1Br | -2.6 | 20475* | 29.7* | 3.3 | ? | -0.8 | -14.3
COC(=O)CSc1nnc(-c2cc(-c3ccccc3)n[nH]2)n1N | . | . | -2.4 | . | . | . | .
CCOC(=O)Cc1nnc(Nc2cc(C)ccc2C)c2ccccc12 | -0.4 | 2145 | 31.0* | -0.5 | 0.6 | -0.8 | 2.9
Cc1ccc(-c2nc(C3CCCN(S(=O)(=O)c4cccs4)C3)no2)cc1 (centres undefined) | . | . | 6.7 | . | . | . | .
CC1CCCC(NC(=O)COC(=O)c2ccc([N+](=O)[O-])s2)C1C (centres undefined) | -3.4 | 8091 | 66.2* | . | -2.3 | -3.1 | 61.3*
Cc1ccc2nc(NC(=O)CSCC(=O)OCC(=O)c3ccccc3)sc2c1 | -5.6 | 8121 | 35.5* | 3.5 | 0.5 | -1.2 | -4.1
Cc1ccc(S(=O)(=O)N2[C@@H](c3ccc(C(C)(C)C)cc3)C(C(=O)O)=CC[C@H]2c2ccc(C(C)C)cc2)cc1 | -6.5 | 3077 | 46.9* | . | -0.3 | -1.9 | 14.6
